According to PubChem BioAssay (Tox21):
Inconclusive results are not listed. Entries that show only a call come without a potency. Active and inactive are the calls of the source. Calls come from the whole dose curve.

molecular target: Beta-2 adrenergic receptor (Homo sapiens) (UniProt P07550); assay: Adrenergic beta2 receptor (ADRB2) small molecule antagonists, cell-based qHTS assay (AID 1963592); conditions: CHO-ADRB2 cells, isoproterenol-stimulated cAMP HTRF ratio, 0.5 h; series mostly up to 92.4 µM; note: nearly all actives have a fitted effect of over 50% in size
Method in brief: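 Assay format: CHO-ADRB2 cells, 18-20hr seeding at 37C/5% CO2, then compound plus 1nM isoproterenol agonist mix for 0.5hr RT. Homogeneous time-resolved fluorescence cAMP detection after 1hr, expressed as 665/615 nm ratio.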

Beta-2 adrenergic receptor (Homo sapiens), sequence (P07550 whole entry, looked up): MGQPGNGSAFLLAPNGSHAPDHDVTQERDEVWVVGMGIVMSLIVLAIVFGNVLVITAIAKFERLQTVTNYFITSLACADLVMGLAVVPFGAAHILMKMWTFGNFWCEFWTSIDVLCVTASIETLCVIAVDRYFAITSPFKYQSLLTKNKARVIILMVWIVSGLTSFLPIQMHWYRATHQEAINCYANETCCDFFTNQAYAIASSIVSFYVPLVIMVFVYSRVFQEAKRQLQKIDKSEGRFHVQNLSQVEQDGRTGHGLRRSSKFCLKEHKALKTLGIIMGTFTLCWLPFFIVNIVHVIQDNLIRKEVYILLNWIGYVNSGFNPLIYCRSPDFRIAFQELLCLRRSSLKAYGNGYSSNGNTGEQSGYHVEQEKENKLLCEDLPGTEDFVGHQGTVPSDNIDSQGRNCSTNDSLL

Structure (SMILES) | Potency
Cc1cc(C)c(NC(=O)CN(CC(=O)O)CC(=O)O)c(C)c1Br | inactive
CC(=O)c1c(C)cc(C(C)(C)C)cc1C | inactive
O=C(O)Cc1c(Cl)ccc(Cl)c1Cl | inactive
COc1ccc(C2C(=O)c3ccccc3C2=O)cc1 | inactive
CCCCCc1ccco1 | inactive
CN(CCOc1ccc(NS(C)(=O)=O)cc1)CCc1ccc(NS(C)(=O)=O)cc1 | inactive
CN(C)CCc1c[nH]c2ccc(C[C@H]3COC(=O)N3)cc12 | inactive
Cc1ncc(CO)c(C=O)c1O | inactive
O=CN1CCCCC1 | inactive
CCOC(=O)COc1cc(-n2ncc(C(F)(F)F)c(C)c2=O)c(F)cc1Cl | inactive
Oc1ccc(-c2ccc(O)cc2)cc1 | inactive
CN1CCN(C2=Nc3ccccc3Sc3ccc(Cl)cc32)CC1 | inactive
Cc1cccc([N+](=O)[O-])c1C(=O)O | inactive
CC(CCc1ccc(O)cc1)NCCc1ccc(O)c(O)c1 (stereo not given) | inactive
CCC(C)CCCC(C)(C)O (stereo not given) | inactive
CCCCCCOC(=O)CCCCC(=O)OCCCCCC | inactive
CCOc1ccc(NC(=O)OC(C)C)cc1OCC | inactive
CC(C)C(=O)OCc1ccccc1 | inactive

Structure (SMILES) | Potency
C[C@@]12C(=O)OC(=O)[C@]1(C)C1CCC2O1 | inactive
CN(C)[C@@H]1C(=O)C(C(=O)NCN2CCCC2)=C(O)[C@@]2(O)C(=O)C3=C(O)c4c(O)cccc4[C@@](C)(O)C3C[C@@H]12 (stereo not given in full) | inactive
CC(=O)OC1CCCCC1 | inactive
CCCCCCCCOC(C)=O | inactive
CCOC(=O)C(C)(C)C | inactive
CCCCCCCCN(C)CCCCCCCC | inactive
COc1cc2nc(Cl)nc(N)c2cc1OC | inactive
CCCN(CCC)c1c([N+](=O)[O-])cc(C(F)(F)F)c(N)c1[N+](=O)[O-] | inactive
CCN(CC)c1ccc(C=O)cc1 | inactive
COc1ccc(C)cc1[N+](=O)[O-] | inactive
O=C1c2ccccc2C(=O)C1(O)O | inactive
COC[C@H](c1ccc(C(F)(F)F)cc1)N1CCN(C2(C)CCN(C(=O)c3c(C)ncnc3C)CC2)C[C@H]1C | inactive
CCOc1cccc(N)c1 | inactive
CCCCCCCCCCCC(C)=O | inactive
CC(=O)Oc1ccc(C(C)=O)cc1 | inactive
C=CC(OCC)OCC | inactive
CN1CCC[C@@H]1Cc1c[nH]c2ccc(CCS(=O)(=O)c3ccccc3)cc12 | inactive
CCCCCCCCCC(=O)OCC | inactive

molecular target: Beta-2 adrenergic receptor (Homo sapiens) (UniProt P07550); assay: Adrenergic beta2 receptor (ADRB2) small molecule agonists, cell-based qHTS assay (AID 1963593); conditions: CHO-ADRB2 cells, cAMP HTRF, 30 min; series mostly up to 42.5 µM;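 note: CHO cells stably overexpressing human ADRB2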
Method in brief: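 CHO cells stably over-expressing ADRB2 were plated overnight at 37C, then dosed with compounds plus a stimulation mix containing 100uM IBMX and 25uM Ro-20-1724 for 0.5hr at room temperature. cAMP was measured by HTRF competition, 1hr.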

Structure (SMILES) | Potency
Cc1cc(C)c(NC(=O)CN(CC(=O)O)CC(=O)O)c(C)c1Br | inactive
CC(=O)c1c(C)cc(C(C)(C)C)cc1C | inactive
O=C(O)Cc1c(Cl)ccc(Cl)c1Cl | inactive
CCCCCc1ccco1 | inactive
CN(C)CCc1c[nH]c2ccc(C[C@H]3COC(=O)N3)cc12 | inactive
CCOC(=O)COc1cc(-n2ncc(C(F)(F)F)c(C)c2=O)c(F)cc1Cl | inactive
CCC(C)CCCC(C)(C)O (stereo not given) | inactive
C[C@@]12C(=O)OC(=O)[C@]1(C)C1CCC2O1 | inactive
CCCN(CCC)c1c([N+](=O)[O-])cc(C(F)(F)F)c(N)c1[N+](=O)[O-] | inactive
O=C1c2ccccc2C(=O)C1(O)O | inactive
COC[C@H](c1ccc(C(F)(F)F)cc1)N1CCN(C2(C)CCN(C(=O)c3c(C)ncnc3C)CC2)C[C@H]1C | inactive
CCCCCCCCCCCC(C)=O | inactive
CC(=O)Oc1ccc(C(C)=O)cc1 | inactive
CCOC(=O)CCC(=O)OCC | inactive

molecular target: D(2) dopamine receptor (Homo sapiens) (UniProt P14416); assay: Dopamine D2 receptor (DRD2) small molecule agonists, cell-based qHTS assay (AID 1963594); conditions: HEK293-DRD2 cAMP HTRF, agonist mode, 30 min; series mostly up to 92.4 µM; note: nearly all actives have a fitted effect of over 35% in size; note: potency is the fitted concentration of half-maximal effect
Method in brief: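 cAMP accumulation in DRD2-HEK293 cells measured by HTRF after 1 h detection; compounds added 10 min before NKH477 (200nM […]) forskolin-analogue stimulation, 30 min at room temperature, with Ro20-1724 present at 0.1 mM final.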

D(2) dopamine receptor (Homo sapiens), sequence (P14416 whole entry, looked up): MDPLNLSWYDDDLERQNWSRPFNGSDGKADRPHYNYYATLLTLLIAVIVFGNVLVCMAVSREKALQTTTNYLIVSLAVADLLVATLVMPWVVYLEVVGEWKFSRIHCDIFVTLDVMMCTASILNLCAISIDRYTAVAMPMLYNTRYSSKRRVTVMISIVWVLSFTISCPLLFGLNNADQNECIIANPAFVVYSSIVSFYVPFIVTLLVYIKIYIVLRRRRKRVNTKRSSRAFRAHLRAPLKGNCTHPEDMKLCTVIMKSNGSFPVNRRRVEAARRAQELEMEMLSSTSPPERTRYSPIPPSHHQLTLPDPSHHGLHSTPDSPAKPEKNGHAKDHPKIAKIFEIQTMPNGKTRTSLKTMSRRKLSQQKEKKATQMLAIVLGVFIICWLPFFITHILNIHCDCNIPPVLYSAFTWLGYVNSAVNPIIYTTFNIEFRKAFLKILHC

Structure (SMILES) | Potency
CC(=O)c1c(C)cc(C(C)(C)C)cc1C | inactive
COc1ccc(C2C(=O)c3ccccc3C2=O)cc1 | inactive
CCCCCc1ccco1 | inactive
O=c1cc(-c2ccccc2)oc2ccc3ccccc3c12 | inactive
CN(CCOc1ccc(NS(C)(=O)=O)cc1)CCc1ccc(NS(C)(=O)=O)cc1 | inactive
CN(C)CCc1c[nH]c2ccc(C[C@H]3COC(=O)N3)cc12 | inactive
Cc1ncc(CO)c(C=O)c1O | inactive
O=CN1CCCCC1 | inactive
Oc1ccc(-c2ccc(O)cc2)cc1 | inactive
CN1CCN(C2=Nc3ccccc3Sc3ccc(Cl)cc32)CC1 | inactive
Cc1cccc([N+](=O)[O-])c1C(=O)O | inactive
c1ccc(C(O[C@H]2CCCN(CCc3ccc4c(c3)OCO4)C2)c2ccccc2)cc1 | inactive
CC(CCc1ccc(O)cc1)NCCc1ccc(O)c(O)c1 (stereo not given) | 77.9 nM (active)
CCC(C)CCCC(C)(C)O (stereo not given) | inactive
CCCCCCOC(=O)CCCCC(=O)OCCCCCC | inactive
CCOc1ccc(NC(=O)OC(C)C)cc1OCC | inactive
CC(C)C(=O)OCc1ccccc1 | inactive
C[C@@]12C(=O)OC(=O)[C@]1(C)C1CCC2O1 | inactive

Structure (SMILES) | Potency
CN(C)[C@@H]1C(=O)C(C(=O)NCN2CCCC2)=C(O)[C@@]2(O)C(=O)C3=C(O)c4c(O)cccc4[C@@](C)(O)C3C[C@@H]12 (stereo not given in full) | inactive
CC(=O)OC1CCCCC1 | inactive
CCCCCCCCOC(C)=O | inactive
CCOC(=O)C(C)(C)C | inactive
CCCCCCCCN(C)CCCCCCCC | inactive
CCCN(CCC)c1c([N+](=O)[O-])cc(C(F)(F)F)c(N)c1[N+](=O)[O-] | inactive
CCN(CC)c1ccc(C=O)cc1 | inactive
COc1ccc(C)cc1[N+](=O)[O-] | inactive
O=C1c2ccccc2C(=O)C1(O)O | inactive
COC[C@H](c1ccc(C(F)(F)F)cc1)N1CCN(C2(C)CCN(C(=O)c3c(C)ncnc3C)CC2)C[C@H]1C | inactive
CCOc1cccc(N)c1 | inactive
CCCCCCCCCCCC(C)=O | inactive
CC(=O)Oc1ccc(C(C)=O)cc1 | inactive
CCOC(=O)CCC(=O)OCC | inactive
C=CC(OCC)OCC | inactive
CN1CCC[C@@H]1Cc1c[nH]c2ccc(CCS(=O)(=O)c3ccccc3)cc12 | inactive
CCCCCCCCCC(=O)OCC | inactive
